# This is a sample that favours compounds with a hit; in the whole collection about 13% have one here.
# USP8 inh: inhibitors of human USP8 deubiquitinase; Ubiquitin carboxyl-terminal hydrolase 8 (Homo sapiens), P40818; 4.2% of 47,000 active; AID 1645853, 2021; inhibition, % at 20 µM; purified USP8, Ub-rhodamine cleavage fluorescence, 30 min
# USP7 block: inhibitors of human USP7 deubiquitinase. Ubiquitin carboxyl-terminal hydrolase 7 (Homo sapiens), Q93009. purified USP7, Ub-rhodamine cleavage fluorescence. inhibition, % at 20 µM. 0.3% of 47,000 active. AID 1645854, 2021
# USP17 block: inhibitors of human USP17 deubiquitinase; AID 1645855, 2021; inhibition, % at 50 µM; Ubiquitin carboxyl-terminal hydrolase 17-like protein 5 (Homo sapiens), A8MUK1; purified USP17, Ub-rhodamine cleavage fluorescence, 3 h; 6.5% of 47,000 active
# USP30 inh: inhibitors of human USP30 deubiquitinase | Ubiquitin carboxyl-terminal hydrolase 30 (Homo sapiens), Q70CQ3 | purified USP30, Ub-rhodamine cleavage fluorescence | inhibition, % at 25 µM | 5.3% of 47,000 active | AID 1645860, 2021
# Target sequence (Q70CQ3 whole entry, looked up): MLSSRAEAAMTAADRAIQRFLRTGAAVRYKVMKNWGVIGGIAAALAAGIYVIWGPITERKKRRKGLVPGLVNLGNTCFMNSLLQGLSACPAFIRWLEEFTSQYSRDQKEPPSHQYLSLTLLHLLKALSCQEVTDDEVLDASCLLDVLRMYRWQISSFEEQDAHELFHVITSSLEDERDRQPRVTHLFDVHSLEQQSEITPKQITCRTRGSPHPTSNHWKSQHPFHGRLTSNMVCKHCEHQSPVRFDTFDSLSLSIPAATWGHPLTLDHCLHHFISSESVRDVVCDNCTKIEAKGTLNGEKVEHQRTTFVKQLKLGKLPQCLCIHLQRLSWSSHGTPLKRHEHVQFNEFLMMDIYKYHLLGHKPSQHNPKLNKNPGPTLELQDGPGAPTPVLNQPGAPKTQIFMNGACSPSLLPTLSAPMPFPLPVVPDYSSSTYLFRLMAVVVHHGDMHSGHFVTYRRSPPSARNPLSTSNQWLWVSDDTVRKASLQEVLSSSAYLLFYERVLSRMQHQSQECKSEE
# UCHL1 block: inhibitors of human UCHL1 deubiquitinase; 0.2% of 47,000 active; AID 1645859, 2021; purified UCHL1, Ub-rhodamine cleavage fluorescence; inhibition, % at 20 µM
# USP10 block: inhibitors of human USP10 deubiquitinase | Ubiquitin carboxyl-terminal hydrolase 10 (Homo sapiens), Q14694 | purified USP10, Ub-rhodamine fluorescence, 60 min | inhibition, % at 20 µM | 1.1% of 47,000 active
# Starred values were filed as active, the others as inactive; i = inactive; / = no result given. Rule as the data show it: active = inhibition above about 30%; inactive = the rest.
SMILES,USP8 inh,USP7 block,USP17 block,USP30 inh,UCHL1 block,USP10 block
COc1ccccc1C(=O)Nc1nc2ccccc2n1CCOc1ccccc1,2,-15,-31,/,4,2
CCn1c(=O)c2nscc2n(CC(=O)Nc2ccc(C)cc2Cl)c1=O,-4,1,5,/,7,-3
COc1cccc(NC(=O)CN2C(=O)C3CCCC3=Nc3ccccc32)c1 (configuration not stated),7,4,16,9,5,6
CCc1nc(SCC(=O)Nc2ccccc2Cl)c2oc3ccccc3c2n1,5,7,58*,-2,1,16
COc1cccc(CNC(=O)C2CCCN(c3nnc(N4CCCC4=O)s3)C2)c1OC (configuration not stated),-25,-3,-7,9,-4,0
CCOc1ccccc1C(=O)[C@@H]1[C@@H]2CCCN2[C@]2(C(=O)Nc3c2ccc(C)c3C)[C@@]12C(=O)Nc1ccccc12,0,8,15,-23,16,-1
Cc1noc(NS(=O)(=O)c2ccc(NC(=O)CSc3ccc4ccccc4c3)cc2)c1C,68*,13,52*,11,9,28
NC(=O)c1ccc(NC(=O)c2cnn(Cc3ccccc3)c2)cc1,1,0,38*,15,0,-3
COc1ccccc1NC(=O)N1CCN(CCc2ccccc2)CC1,5,5,4,17,1,0
CCc1cc(C(F)(F)F)n2nc(C3CCN(C(=O)c4ccccc4F)C3)cc2n1 (configuration not stated),-9,-3,-8,0,-1,1
O=C(Oc1cc(O)cc2c1C[C@@H](OC(=O)c1cc(O)c(O)c(O)c1)[C@@H](c1cc(O)c(O)c(O)c1)O2)c1cc(O)c(O)c(O)c1,-304,15,77*,0,11,-10
Cc1ccc(CN2CCCn3nc(C(=O)NCc4cccs4)cc3C2=O)cc1,-26,0,-2,-21,-3,1
COc1cc(C(=O)Nc2nc3ccc(S(=O)(=O)N4CCCC4)cc3s2)cc(OC)c1OC,-8,3,40*,-67,8,-6
O=C(NC1CCCC1)C1CCN(c2cc(N3CCCCC3)ncn2)CC1,9,6,11,18,4,1
COc1ccc(CN2C[C@@H]3C[C@]3(c3ccccc3)C(=O)c3ncccc32)cc1,84*,-17,60*,-108,5,1
O=C(COc1ccccc1-c1nnc(-c2ccccc2)o1)Nc1ccc(F)cc1F,32*,4,84*,35*,2,3
CCN(c1ccc2c(c1)OCO2)S(=O)(=O)c1ccc2c(c1)c(=O)n(C)c(=O)n2C,-98,-27,-136,i,-18,-2
COc1cccc(NC(=O)C2=CN(Cc3ccccc3)S(=O)(=O)N=C2C)c1,-17,-24,-10,-77,-18,-5
O=C(O)c1cccc(NC(=O)C(Sc2cccc(NC(=O)c3cccc(Cl)c3)c2)c2ccccc2)c1 (configuration not stated),3,-5,42*,-4,4,46*
CN(Cc1ccccc1)S(=O)(=O)c1ccc(N2CCCCS2(=O)=O)cc1,4,1,37*,/,0,1
Fc1ccc(Nc2nc(Nc3cccc(F)c3)nc3nccnc23)cc1,12,-11,7,61*,-8,-4
CC(=O)c1ccc(OCCCC(=O)Nc2nc3c(C)cccc3s2)cc1,20,4,36*,17,3,2
Cc1occ2c1C(=O)c1c(O)ccc(O)c1C2,84*,99*,95*,57*,97*,89*
Cc1cc(-c2ccc(S(=O)(=O)NCc3ccccn3)s2)on1,1,0,-13,-12,1,0
Cc1cnc(C(=O)N2CCCCC2c2nc(C)c3c(n2)N(CC(C)C)C(=O)CC3)cn1 (configuration not stated),15,-2,10,11,0,-6

# Source: PubChem BioAssay (Buhrlage Lab, Dana-Farber Cancer Institute and Novartis Institutes for BioMedical Research (Cambridge, Mass))
